Measurements reported in PubChem BioAssay (Tox21).
Where “and” joins values, the source holds several entries; their conditions need not be identical. Equal values may be shown once. Inconclusive results are not listed. More than one record can exist for a structure, and the calls need not agree. Calls of active or inactive are those of the source. Unless noted, calls follow the shape of the full dose curve.

Assays:
[1] = target: Estrogen receptor beta (Homo sapiens) (UniProt Q92731); assay: qHTS assay to identify small molecule antagonists of the estrogen receptor beta (ER-beta) signaling pathway (AID 1259378; active = well fitted inhibition curve with a large enough effect in the signal ratio in the repeat runs, not every such curve was filed as active; the % refers to the signal ratio; also: potency is read from the fitted curve at half-maximal effect)
Sequence of Estrogen receptor beta (Homo sapiens) (Q92731 whole entry, looked up): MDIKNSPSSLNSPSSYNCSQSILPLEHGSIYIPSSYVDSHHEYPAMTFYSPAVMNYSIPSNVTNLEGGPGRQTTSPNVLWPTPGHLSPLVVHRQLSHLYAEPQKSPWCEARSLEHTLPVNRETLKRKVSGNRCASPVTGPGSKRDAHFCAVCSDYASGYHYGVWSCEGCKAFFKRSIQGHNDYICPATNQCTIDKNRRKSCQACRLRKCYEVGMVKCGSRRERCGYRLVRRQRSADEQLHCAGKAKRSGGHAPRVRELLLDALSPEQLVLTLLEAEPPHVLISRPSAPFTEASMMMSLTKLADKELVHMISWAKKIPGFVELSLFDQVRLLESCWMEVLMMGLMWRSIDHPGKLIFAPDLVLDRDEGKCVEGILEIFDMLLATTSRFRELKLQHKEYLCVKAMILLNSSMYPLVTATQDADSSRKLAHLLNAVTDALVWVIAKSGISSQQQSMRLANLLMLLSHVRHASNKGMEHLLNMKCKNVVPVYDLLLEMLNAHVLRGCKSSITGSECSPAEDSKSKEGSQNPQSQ
How it was run: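 ER-beta-UAS-bla HEK293T (GripTite) cells in 2% charcoal-stripped FBS medium were preincubated 6 hr at 37C, dosed with compound, then stimulated with 1 nM E2 (final) for 16 hr; beta-lactamase reporter read by B/G FRET fluorescence after 2 hr substrate loading.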

[2] = qHTS assay to identify small molecule agonists of the estrogen receptor beta (ER-beta) signaling pathway - cell viability counter screen (AID 1259380; active = well fitted curve in the direction sought with a large enough effect in the repeat runs; an effect the other way counts as inactive or inconclusive; also: nearly all actives have a fitted effect of over 30% in size; also: potency is read from the fitted curve at half-maximal effect)
How it was run: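 Same-well viability counter screen. Cells: ER-beta-UAS-bla HEK293T, plated 6 hr before compound, in 2% charcoal-stripped FBS. Compound exposure 16 hr, 37C; viability by CellTiter-Glo luminescence after 30 min at room temperature.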

[3] = qHTS assay to identify small molecule agonists or antagonists of the thyroid stimulating hormone receptor (TSHR) signaling pathway - wild type cell line counter screen (AID 1259384)
How it was run: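 Wild-type HEK293 cells were plated 18 h at 37 C/5% CO2, pin-dosed with compound plus Ro20-1724 medium, held 30 min at room temperature, then given cAMP-d2 and anti-cAMP-cryptate; fluorescence was read after 1 h. Fifteen concentrations, triplicate.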

[4] = target: Thyrotropin receptor (Homo sapiens) (UniProt P16473); assay: qHTS assay to identify small molecule antagonists of the thyroid stimulating hormone receptor (TSHR) signaling pathway (AID 1259385); also: nearly all actives have a fitted effect of over 20% in size; also: potency is read from the fitted curve at half-maximal effect
Sequence of Thyrotropin receptor (Homo sapiens) (P16473 whole entry, looked up): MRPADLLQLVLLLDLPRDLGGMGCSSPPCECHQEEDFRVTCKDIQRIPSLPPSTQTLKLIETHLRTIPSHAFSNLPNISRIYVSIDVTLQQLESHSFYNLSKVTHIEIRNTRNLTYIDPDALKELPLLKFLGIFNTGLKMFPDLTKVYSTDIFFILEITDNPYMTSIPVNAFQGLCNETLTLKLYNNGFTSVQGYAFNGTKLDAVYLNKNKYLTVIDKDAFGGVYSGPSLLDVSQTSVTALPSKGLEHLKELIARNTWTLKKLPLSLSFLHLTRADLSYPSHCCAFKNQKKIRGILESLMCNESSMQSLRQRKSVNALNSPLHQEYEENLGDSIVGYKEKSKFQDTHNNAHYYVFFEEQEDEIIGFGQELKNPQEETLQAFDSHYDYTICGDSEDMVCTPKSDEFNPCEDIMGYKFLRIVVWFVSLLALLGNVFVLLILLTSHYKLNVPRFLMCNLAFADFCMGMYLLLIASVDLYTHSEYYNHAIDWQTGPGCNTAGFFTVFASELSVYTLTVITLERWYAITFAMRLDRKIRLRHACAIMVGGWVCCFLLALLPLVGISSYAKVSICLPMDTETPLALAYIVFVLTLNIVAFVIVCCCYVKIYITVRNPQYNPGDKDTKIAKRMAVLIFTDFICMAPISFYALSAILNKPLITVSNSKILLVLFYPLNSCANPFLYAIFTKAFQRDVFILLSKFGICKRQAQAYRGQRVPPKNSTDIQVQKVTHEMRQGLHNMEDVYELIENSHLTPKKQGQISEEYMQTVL
How it was run: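 TSHR-HEK293 cells were plated and held 18 h at 37C/5% CO2, then given compound plus Ro20-1724 and stimulated with TSH at 1.5 ng/mL final. After 30 min at room temperature, cAMP was detected with cAMP-d2/anti-cAMP-cryptate (1 h) by fluorescence.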

[5] = qHTS assay to identify small molecule agonists of the estrogen receptor alpha (ER-alpha) signaling pathway in the presence of an antagonist - cell viability counter screen (AID 1259386; active = well fitted curve in the direction sought with a large enough effect in the repeat runs; an effect the other way counts as inactive or inconclusive;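 also: cells exposed to compounds for 22 h at 37 °C before the viability read; nearly all actives have a fitted effect of over 30% in size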; also: potency is read from the fitted curve at half-maximal effect; as to activity change, negative = cytotoxicity: series mostly up to about 92 µM)
How it was run: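 Cells are starved of estrogens for 5 days in charcoal-stripped serum, seeded for 24hr and co-treated with ICI-182,780 (10.0nM final) and test compounds. After 22hr at 37C, viability is read as CellTiter-Fluor fluorescence.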

[6] = target: Progesterone receptor (Homo sapiens) (UniProt P06401); assay: qHTS assay to identify small molecule agonists of the progesterone receptor (PR) signaling pathway (AID 1346784); also: nearly all actives have a fitted effect of over 30% in size
Sequence of Progesterone receptor (Homo sapiens) (P06401 whole entry, looked up): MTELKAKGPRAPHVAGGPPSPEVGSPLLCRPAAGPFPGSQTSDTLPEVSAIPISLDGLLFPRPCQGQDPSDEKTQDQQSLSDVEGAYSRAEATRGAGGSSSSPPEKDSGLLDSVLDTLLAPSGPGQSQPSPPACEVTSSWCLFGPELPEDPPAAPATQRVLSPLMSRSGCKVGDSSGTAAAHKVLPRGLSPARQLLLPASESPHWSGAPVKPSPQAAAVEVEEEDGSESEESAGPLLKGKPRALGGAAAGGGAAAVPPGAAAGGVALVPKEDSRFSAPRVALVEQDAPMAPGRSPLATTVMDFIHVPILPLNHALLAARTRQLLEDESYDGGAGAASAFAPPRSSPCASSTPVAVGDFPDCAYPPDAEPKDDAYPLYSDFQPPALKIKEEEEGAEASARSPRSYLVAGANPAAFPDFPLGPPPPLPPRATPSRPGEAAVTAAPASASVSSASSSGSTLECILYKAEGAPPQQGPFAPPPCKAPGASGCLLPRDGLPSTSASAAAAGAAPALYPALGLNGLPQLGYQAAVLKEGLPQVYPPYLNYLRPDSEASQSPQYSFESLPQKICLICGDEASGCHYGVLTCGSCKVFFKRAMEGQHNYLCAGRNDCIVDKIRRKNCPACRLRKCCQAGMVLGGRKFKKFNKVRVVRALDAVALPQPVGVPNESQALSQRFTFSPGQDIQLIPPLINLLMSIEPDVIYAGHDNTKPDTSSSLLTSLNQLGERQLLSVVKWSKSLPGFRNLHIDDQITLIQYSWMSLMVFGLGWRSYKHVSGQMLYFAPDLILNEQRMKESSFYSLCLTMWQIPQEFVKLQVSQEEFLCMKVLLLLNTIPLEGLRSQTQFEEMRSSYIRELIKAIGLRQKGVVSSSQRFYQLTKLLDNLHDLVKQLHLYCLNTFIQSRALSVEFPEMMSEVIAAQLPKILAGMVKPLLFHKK
How it was run: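 Agonist mode, quantitative HTS format in a HEK 293T line expressing a UAS-controlled beta-lactamase reporter; 16 hr compound exposure at 37C in 2% charcoal-stripped FBS, then LiveBLAzer B/G FRET fluorescence.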

[7] = qHTS assay to identify small molecule antagonists of the estrogen receptor beta (ER-beta) signaling pathway - cell viability counter screen (AID 1259382; active = well fitted curve in the direction sought with a large enough effect in the repeat runs; an effect the other way counts as inactive or inconclusive; also: nearly all actives have a fitted effect of over 55% in size; also: potency is read from the fitted curve at half-maximal effect; as to activity change, negative = cytotoxicity: series mostly up to about 92 µM)
How it was run: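 Following a 6 hr plating period, HEK293T cells carrying a UAS-driven beta-lactamase reporter under ER-beta control received compounds and 1nM E2 (final). After 16 hr at 37C and 2 hr substrate loading, CellTiter-Glo luminescence indicated viability.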

[8] = target: Estrogen receptor (Homo sapiens) (UniProt P03372); assay: qHTS assay to identify small molecule agonists of the estrogen receptor alpha (ER-alpha) signaling pathway in the presence of an antagonist (AID 1259383); also: top concentration of the series differs between compounds; nearly all actives have a fitted effect of over 15% in size
Sequence of Estrogen receptor (Homo sapiens) (P03372 whole entry, looked up): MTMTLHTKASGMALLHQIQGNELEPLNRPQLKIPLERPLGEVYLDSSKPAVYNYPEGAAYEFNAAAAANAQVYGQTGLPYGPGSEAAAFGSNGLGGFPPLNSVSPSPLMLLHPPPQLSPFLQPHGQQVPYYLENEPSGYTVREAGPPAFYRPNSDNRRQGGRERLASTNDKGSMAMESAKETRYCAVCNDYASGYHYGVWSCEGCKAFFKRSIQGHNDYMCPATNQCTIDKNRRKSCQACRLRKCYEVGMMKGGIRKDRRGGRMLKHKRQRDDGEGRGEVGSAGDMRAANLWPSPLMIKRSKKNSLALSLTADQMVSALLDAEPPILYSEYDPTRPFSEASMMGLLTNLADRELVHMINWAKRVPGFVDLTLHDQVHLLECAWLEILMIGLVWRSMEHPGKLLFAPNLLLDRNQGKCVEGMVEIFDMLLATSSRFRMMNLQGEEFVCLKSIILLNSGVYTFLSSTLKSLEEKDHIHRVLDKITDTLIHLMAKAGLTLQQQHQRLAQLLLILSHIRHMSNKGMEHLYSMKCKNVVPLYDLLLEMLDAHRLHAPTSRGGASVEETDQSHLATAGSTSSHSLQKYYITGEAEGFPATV
How it was run: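 Cells are hormone-deprived for 5 days (charcoal-stripped FBS, no phenol red), plated for 24hr, spiked with 10.0nM ICI-182,780, then dosed at 15 concentrations. After 22hr at 37C, ONE-Glo luminescence reports ERE-luciferase activity.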

[9] = target: Androgen receptor (Homo sapiens) (UniProt P10275); assay: qHTS assay to identify small molecule agonists of the androgen receptor (AR) signaling pathway in the presence of an antagonist (AID 1259381); also: nearly all actives have a fitted effect of over 15% in size
Sequence of Androgen receptor (Homo sapiens) (P10275 whole entry, looked up): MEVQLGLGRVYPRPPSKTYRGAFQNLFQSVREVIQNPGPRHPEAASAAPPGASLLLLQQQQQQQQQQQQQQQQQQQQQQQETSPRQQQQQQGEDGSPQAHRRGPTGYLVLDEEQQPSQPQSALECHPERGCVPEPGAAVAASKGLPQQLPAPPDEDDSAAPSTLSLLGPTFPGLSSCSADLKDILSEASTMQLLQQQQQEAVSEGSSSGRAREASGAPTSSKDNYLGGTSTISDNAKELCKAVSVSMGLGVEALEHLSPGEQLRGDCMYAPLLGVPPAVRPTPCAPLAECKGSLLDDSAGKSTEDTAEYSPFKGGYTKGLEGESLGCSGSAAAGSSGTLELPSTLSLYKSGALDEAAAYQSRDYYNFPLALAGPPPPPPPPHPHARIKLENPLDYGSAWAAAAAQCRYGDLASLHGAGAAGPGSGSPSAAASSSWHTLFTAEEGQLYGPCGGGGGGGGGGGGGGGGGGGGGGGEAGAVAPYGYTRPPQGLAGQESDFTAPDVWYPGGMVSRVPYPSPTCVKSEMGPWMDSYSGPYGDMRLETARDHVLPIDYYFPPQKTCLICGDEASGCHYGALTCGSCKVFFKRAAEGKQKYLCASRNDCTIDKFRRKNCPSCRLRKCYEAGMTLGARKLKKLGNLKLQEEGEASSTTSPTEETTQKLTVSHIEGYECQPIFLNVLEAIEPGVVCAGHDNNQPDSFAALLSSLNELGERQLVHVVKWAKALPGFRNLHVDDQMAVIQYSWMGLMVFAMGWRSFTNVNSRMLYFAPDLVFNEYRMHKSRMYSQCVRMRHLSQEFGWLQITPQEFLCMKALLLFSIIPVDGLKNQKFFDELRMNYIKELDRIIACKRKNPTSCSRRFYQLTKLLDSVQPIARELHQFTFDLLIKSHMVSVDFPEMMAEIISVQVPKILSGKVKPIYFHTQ
How it was run: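 Cells are MDA-kb2 (human breast carcinoma, MMTV-luc, AR/GR responsive). Nilutamide is present at 3.0uM final throughout; compounds are added at 15 concentrations and incubated 16hr at 37C before ONE-Glo luminescence detection.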

[10] = qHTS assay to identify small molecule agonists of the androgen receptor (AR) signaling pathway in the presence of an antagonist - cell viability counter screen (AID 1259379; active = well fitted curve in the direction sought with a large enough effect in the repeat runs; an effect the other way counts as inactive or inconclusive; also: nearly all actives have a fitted effect of over 25% in size; also: potency is read from the fitted curve at half-maximal effect;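 as to activity change, negative = cytotoxicity: MDA-kb2 human breast cancer cells carrying an MMTV luciferase reporter; series mostly up to about 92 µM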)
How it was run: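 Fluorescence from CellTiter-Fluor, added after 15 hr and read 1 hr later, gave cell viability. Cells were MDA-kb2 exposed to compounds (15 concentrations) in the presence of 3.0uM nilutamide at 37C, 0% CO2.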
% is scaled to controls: 0 for no effect and ±100 for the full control effect.

O=C1NC(=O)[C@@H]2CC=CC[C@H]12
active: Potency [2] 27.3 µM
inactive: Potency [1] | outcome [3] | Potency [4] | Potency [5] | Potency [6]

O=C(O)Cc1ccc2c(c1)C(=O)c1ccccc1CO2
inactive: Potency [1] | Potency [2] | Potency [7] | Potency [8] | Potency [4] | Potency [5] | Potency [6]

CC(C)(C)C1CCC(=O)CC1
inactive: Potency [1] | Potency [2] | Potency [7] | Potency [8] | outcome [3] | Potency [4] | Potency [5] | Potency [6]

COc1cccc2c1C(=O)c1c(O)c3c(c(O)c1C2=O)C[C@@](O)(C(C)=O)C[C@@H]3O[C@H]1C[C@H](N)[C@H](O)[C@H](C)O1
inactive: Potency [7]
active: Potency [1] 4.22 µM | Potency [5] 27.5 µM and 21.1 µM
77.4 µM (active) and inactive: Potency [2]

Cc1ccc(C(C)C)cc2c(C)ccc1-2
inactive: Potency [1] | Potency [2] | Potency [7] | Potency [8] | Potency [4] | Potency [5] | Potency [6]

O=C1C(c2[nH]c3ccc(S(=O)(=O)O)cc3c2O)=Nc2ccc(S(=O)(=O)O)cc21
inactive: Potency [1] | Potency [2] | Potency [7] | Potency [6]

CC(C)OC(=O)C(O)(CC(=O)O)CC(=O)O
inactive: Potency [1] | Potency [2] | outcome [9] | Potency [7] | Potency [8] | outcome [3] | Potency [4] | Potency [5] | Potency [6]

Cc1c2ccccc2c(C)c2c1ccc1ccccc12
inactive: outcome [9] | outcome [3] | Potency [4] | Potency [5] | Potency [6]
active: Potency [10] 53.9 µM and 61.1 µM | Potency [2] 30.3 µM and 27.3 µM | Potency [7] 24.3 µM

COc1cc2nc(N3CCN(C(=O)c4ccco4)CC3)nc(N)c2cc1OC
inactive: activity, negative = inhibition [1] 1.22% [at 19 µM] | activity change, negative = cytotoxicity [7] -13.3% [at 19 µM] | activation [8] 0.868% [at 19 µM] | cAMP activity change [3] -1.07% [at 18.9 µM] | activity change, negative = inhibition [4] -8.31% [at 19 µM] | activity change, negative = cytotoxicity [5] -1.18% [at 19 µM] | activation [6] 4.29% [at 19 µM]

O=C(/C=C/c1ccccc1)OC/C=C/c1ccccc1
inactive: Potency [1] | Potency [2] | outcome [9] | Potency [7] | Potency [8] | Potency [4] | Potency [5] | Potency [6]

CCCCCCCCCCCCOC(=O)c1ccc(O)cc1
inactive: Potency [10] | Potency [2] | outcome [9] | Potency [7] | Potency [8] | Potency [5] | Potency [6]

COc1ccc2cc1Oc1ccc(cc1)C[C@H]1c3c(cc4c(c3Oc3cc5c(cc3OC)CCN(C)[C@@H]5C2)OCO4)CCN1C
active: Potency [10] 26.6 µM | Potency [2] 26.6 µM | Potency [4] 23.7 µM | Potency [5] 13.3 µM
inactive: outcome [9] | Potency [7] | Potency [8] | outcome [3] | Potency [6]

O=C(c1ccc(O)c(O)c1)c1ccc(O)cc1O
inactive: Potency [2] | Potency [7]
active: Potency [10] 68.5 µM

C=CC(=O)Nc1cc2c(Nc3ccc(F)c(Cl)c3)ncnc2cc1OCCCN1CCOCC1
active: Potency [10] 0.841 µM | Potency [2] 23.7 µM | Potency [4] 26.6 µM
inactive: outcome [9] | Potency [7] | Potency [8] | outcome [3] | Potency [6]

Fc1ccc(C(c2ccc(F)cc2)N2CCNCC2)cc1
inactive: Potency [1] | outcome [9] | Potency [7] | Potency [8] | outcome [3] | Potency [4] | Potency [5] | Potency [6]

OC/C=C/CO
inactive: Potency [1] | Potency [2] | Potency [7] | Potency [8] | outcome [3] | Potency [5] | Potency [6]

CCN(CC)C(=O)c1cc(S(=O)(=O)Cc2ccccc2)c(N2CCC(c3ccccc3)CC2)cc1N(CC)CCN(C)C
inactive: Potency [8] | outcome [3] | Potency [5]
active: Potency [1] 21.4 µM | Potency [2] 19.1 µM | Potency [7] 19.1 µM

Cc1ccc(C)cc1
inactive: Potency [10] | Potency [2] | outcome [9] | Potency [7] | Potency [8] | Potency [5] | Potency [6]

Nc1ccc(NCCO)c([N+](=O)[O-])c1
active: Potency [5] 30.6 µM
inactive: Potency [1] | Potency [2] | Potency [7] | Potency [6]

Cc1cccc(C)c1NC(=O)c1ccc(N)cc1
inactive: Potency [1] | outcome [9] | Potency [7] | Potency [8] | outcome [3] | Potency [5] | Potency [6]

OC[C@H]1O[C@H](O[C@H]2O[C@H](CO)[C@@H](O)[C@H](O)[C@H]2O)[C@H](O)[C@@H](O)[C@@H]1O
inactive: Potency [10] | Potency [2] | outcome [9] | Potency [7] | Potency [5] | Potency [6]

O[C@@H]([C@H](O)[C@H](O)CBr)[C@H](O)CBr
inactive: Potency [1] | Potency [2] | Potency [7] | Potency [8] | outcome [3] | Potency [5] | Potency [6]

CCCC[P+](C)(CCCC)CCCC
inactive: Potency [1] | Potency [2] | Potency [7] | Potency [8] | outcome [3] | Potency [5] | Potency [6]

COc1c(C)c2c(c(O)c1C/C=C(\C)CCC(=O)OCCN1CCOCC1)C(=O)OC2
inactive: Potency [10] | outcome [9] | Potency [8] | outcome [3] | Potency [4] | Potency [5] | Potency [6]
active: Potency [2] 0.335 µM

O=S(=O)(O)c1ccc(Nc2nc(Nc3ccc(/C=C/c4ccc(Nc5nc(Nc6ccc(S(=O)(=O)O)cc6)nc(N(CCO)CCO)n5)cc4S(=O)(=O)O)c(S(=O)(=O)O)c3)nc(N(CCO)CCO)n2)cc1
inactive: Potency [10] | Potency [2] | outcome [9] | Potency [7] | Potency [8] | outcome [3] | Potency [4] | Potency [5]

CCN(CC)c1ccc2c(-c3ccc(S(=O)(=O)O)cc3S(=O)(=O)[O-])c3ccc(=[N+](CC)CC)cc-3oc2c1
inactive: Potency [1] | outcome [9] | Potency [7] | Potency [8] | Potency [6]
active: Potency [5] 7.07 µM

CC[C@H](C)COC(=O)/C=C/c1ccc(N=Cc2ccc(OC)cc2)cc1
inactive: Potency [8] | Potency [6]
active: Potency [1] 54.4 µM | Potency [2] 6.1 µM

c1ccc(C(O[C@@H]2CCCN(CCc3ccc4c(c3)OCO4)C2)c2ccccc2)cc1
active: Potency [1] 48.6 µM
inactive: Potency [7] | Potency [8] | outcome [3] | Potency [6]
